# RecA intein inh: inhibitors of M. tuberculosis RecA intein splicing; P9WHJ3; cell-free RecA intein splicing, fluorescence; inhibition, % (no concentration beside the values); 290,000 tested, 0.75% active; in the data active = inhibition above about 30%; inconclusive = no clear call, values can overlap the other calls
# Target sequence (P9WHJ3 whole entry, looked up): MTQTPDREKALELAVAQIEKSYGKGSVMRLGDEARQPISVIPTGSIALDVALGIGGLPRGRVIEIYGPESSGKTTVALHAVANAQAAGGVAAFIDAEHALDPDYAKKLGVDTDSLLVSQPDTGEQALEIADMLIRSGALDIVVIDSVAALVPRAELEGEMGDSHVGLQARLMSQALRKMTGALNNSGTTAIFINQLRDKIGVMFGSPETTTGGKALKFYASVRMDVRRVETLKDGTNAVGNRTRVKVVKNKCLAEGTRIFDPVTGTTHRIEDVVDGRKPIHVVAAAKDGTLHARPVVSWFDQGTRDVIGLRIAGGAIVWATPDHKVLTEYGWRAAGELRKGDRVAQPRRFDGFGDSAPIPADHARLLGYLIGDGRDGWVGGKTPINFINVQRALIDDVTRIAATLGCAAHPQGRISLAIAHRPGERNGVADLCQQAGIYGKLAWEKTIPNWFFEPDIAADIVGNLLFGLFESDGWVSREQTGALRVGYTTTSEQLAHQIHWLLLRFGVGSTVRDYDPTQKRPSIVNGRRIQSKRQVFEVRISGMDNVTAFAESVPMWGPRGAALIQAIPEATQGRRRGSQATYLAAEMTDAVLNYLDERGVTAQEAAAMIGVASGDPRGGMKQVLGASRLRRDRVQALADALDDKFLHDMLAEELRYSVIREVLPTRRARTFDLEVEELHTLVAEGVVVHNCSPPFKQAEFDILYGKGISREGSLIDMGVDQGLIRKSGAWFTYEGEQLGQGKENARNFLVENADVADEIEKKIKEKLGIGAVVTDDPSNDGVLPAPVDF
# Rv3671c inh: inhibits the M. tuberculosis serine protease Rv3671c; 320,000 tested, 0.048% active; P9WHR9; inhibition, % at 5.96 µM; in the data active = inhibition above about 38%;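 note: extracellular domain of Rv3671c used as enzyme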
# GDH-TPI inh: inhibits GDH-TPI coupling enzymes, artifact for Mtb FBA screen. AID 588335. inhibition, % at 4.8 µM. 360,000 tested, 1.2% active. GDH-TPI coupled enzyme counterscreen, NADH absorbance; in the data active = inhibition above about 30%
# Mtb betalactam: beta-lactam sensitization of Mtb H37Rv; M. tuberculosis H37Rv growth with meropenem, percent inhibition; inhibition, % at 25 µM; 330,000 tested, 0.27% active; AID 434955;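 note: growth measured after seven days incubation then overnight dye step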
# Mtb FBA inh: Mtb fructose-bisphosphate aldolase inhibition. P9WQA3. inhibition, % at 1 µM. AID 588726. 360,000 tested, 2.3% active. purified M. tuberculosis FBA, fluorescence read-out; in the data active = inhibition above about 27%
# UGM FP inh: Mtb UDP-galactopyranose mutase inhibition. P9WIQ1. purified UGM, fluorescence polarization probe displacement. inhibition, % at 10 µM. 320,000 tested, 0.06% active; in the data active = inhibition above about 10%, passing the limit was not always enough; inconclusive = no clear call, values can overlap the other calls
# GFP chromophore: counter-screen GFP chromophore formation inhibition; 2,100 tested, 83% active; cell-free GFP chromophore formation, fluorescence; AID 434968; shares compounds with RecA intein inh; EC50, µM
# Hits are given with their value; – = inactive; ? = inconclusive; · = not tested or not shown. Hits are enriched below; roughly 4% of the tested compounds scored in any of these assays. Unless noted, the rule behind the calls is not given here.
SMILES,RecA intein inh,Rv3671c inh,GDH-TPI inh,Mtb betalactam,Mtb FBA inh,UGM FP inh,GFP chromophore
O=C(NCCO)c1cc2c([nH]c3ccccc32)c(-c2ccccc2)n1,–,–,–,–,–,–,·
COc1ccc(C(N)c2nccc3cc(OC)c(OC)cc23)cc1OC (stereo unspecified),92.0,–,–,–,–,–,–
CC1=C(C)/C(=N/OC(=O)c2cccc([N+](=O)[O-])c2)C=CC1=O,47,–,–,–,–,–,–
Cc1ccc(COC(=O)NCc2cccnc2)cc1,–,–,–,–,–,–,·
COCCCN1C(=O)C(CC(=O)NCc2cccs2)CC(C(=O)N(C(C)C)C(C)C)=C1C (stereo unspecified),·,·,·,·,–,·,·
Cc1nn(Cc2ccccc2)c2c1C(c1cccc(Cl)c1)C(C#N)=C(N)O2 (stereo unspecified),72.9,–,–,–,–,–,32.5
CC(=O)Nc1ccc(NC(=O)Oc2ccccc2)cc1,–,–,–,–,–,–,·
Cc1ccccc1CS(=O)(=O)c1ncc(Cl)c(C(=O)Nc2ccc(F)cc2)n1,34,–,–,–,–,–,8.6
C=CCOC(=O)C1=C(C)NC(=O)NC1c1cc2c(cc1Br)OCO2 (stereo unspecified),–,–,–,–,–,–,·
O=C(Cc1ccccc1Cl)NC1(O)C(=O)c2ccccc2C1=O,51,–,–,–,–,–,12
O=C(c1ccncc1)N(c1ccc2oc3c(c2c1)CCCC3)S(=O)(=O)c1ccc(F)cc1,50.8,–,–,–,–,–,4.08
O=c1cc(-c2ccc(C3CCCCC3)cc2)[nH][nH]1,76.2,–,–,–,–,–,1.89
CC(CNc1ccccc1O)C(=O)O (stereo unspecified),50.4,–,–,–,–,–,17.4
CC1=NN(c2ccc(Cl)c(C(=O)O)c2)C(=O)C1,95,–,–,–,–,–,5.6
O=c1cc(-c2cccc([N+](=O)[O-])c2)[nH][nH]1,96,–,–,–,–,–,11
Cc1cccc(NC(=O)COC(=O)CCc2ccc(S(=O)(=O)N3CCOCC3)cc2)c1C,–,–,–,–,–,–,·
COc1ccc(N2C(=O)C(Cl)=C(Oc3cccc(OC)c3)C2=O)cc1,39,–,–,–,–,–,20
C=CCOc1ccccc1CN(C(=O)CCl)c1ccc2c(c1)OCO2,81,–,–,–,–,–,8.3
O=C(NCC1(c2ccccc2)CCCC1)C1(c2ccccc2)CCCC1,30,–,–,–,–,–,–
Cc1nn(-c2ccccc2)c2c1C(O)CC(C)(C)C2 (stereo unspecified),–,–,–,–,–,–,·
COc1ccc(C(=O)NCCc2ccc(F)cc2)cc1OC,–,–,–,–,–,–,·
Cc1c(C(=O)N(C)c2ccc(Cl)cc2)cnn1-c1ccccc1,–,–,–,–,–,–,·
CCCc1noc2c1C(c1ccoc1)C(C#N)=C(N)N2 (stereo unspecified),79,–,–,–,–,–,–
O=C(Cc1ccc(Cl)cc1)NCc1ccccc1Cl,–,–,–,–,–,–,·
Cn1cnc([N+](=O)[O-])c1S(=O)(=O)Oc1cccc2ccccc12,·,·,–,·,–,·,·
SMILES,RecA intein inh,Rv3671c inh,GDH-TPI inh,Mtb betalactam,Mtb FBA inh,UGM FP inh,GFP chromophore
c1ccc(-c2nnc(-c3ccccn3)nc2NC2CCCCC2)cc1,38,–,–,–,–,–,23
O=[N+]([O-])c1cccc(N/N=C/c2cc([N+](=O)[O-])ccc2O)c1,–,–,–,–,–,–,·
CC(=O)c1c(C)nc(-c2ccc(Cl)cc2)nc1N=CN(C)C,–,–,–,–,–,–,–
O=C(c1ccc(-c2ccccc2Cl)o1)N1CCN(S(=O)(=O)c2cccs2)CC1,–,–,–,–,–,–,·
CC1=NN(c2ccc(C(=O)O)c(N)c2)C(=O)C1,69,–,–,–,–,–,2.6
O=C(NC(=S)N(CCO)Cc1ccccc1)c1ccc(S(=O)(=O)N2CCCC2)cc1,·,–,–,–,–,–,·
N#C/C(=C\c1cccc(O)c1)c1nc2ccccc2o1,69.3,–,35.3,–,–,–,20.7
CCc1nnc(NC(=O)c2sc3nc4c(cc3c2N)CCCCC4)s1,–,–,–,–,–,–,·
CCCOC(=O)c1cc(-c2ccc(/C=C3/C(=O)N(C)C(=O)C(C#N)=C3C)o2)ccc1Cl,·,–,–,–,–,–,·
O=[N+]([O-])c1ccc2nc(Cl)nc(-c3ccccc3)c2c1,47,·,–,–,–,–,–
O=[N+]([O-])c1ccn(-c2nc(-c3cccs3)cc(C(F)(F)F)n2)n1,–,–,–,–,–,–,·
CCc1cc(C(=O)c2ccc(C)cc2)c(NC(=O)CCl)s1,74,–,–,–,–,61,14
Cc1ccc2c(c1)c1c3n2CCN(C(=O)CCl)C3CCC1 (stereo unspecified),73,–,–,–,–,–,7.3
COc1cc(/C=C(\C#N)C(=O)NCC2CCCO2)ccc1O (stereo unspecified),–,–,–,–,–,–,·
O=C(N/N=C/c1cc2ccccc2[nH]1)c1ccccc1Cl,–,–,–,–,–,–,·
CC(C)Oc1cccc(C(=O)C2CCCN(C(=O)c3csnn3)C2)c1 (stereo unspecified),52,–,–,–,–,–,–
CC1=NN(Cc2ccccc2)C(=O)C1,89.1,–,–,–,–,–,7.59
CCCc1ccc2oc(C(=O)N3CCC(C(N)=O)(N4CCCCC4)CC3)c(C)c2c1,–,–,–,–,–,–,·
O=[N+]([O-])C(/C=C(/Cl)[N+](=O)[O-])=C(N1CCCCC1)N1CCCCC1,49.4,–,–,?,–,–,19.6
COc1ccccc1S(=O)(=O)NCc1ccc(C(=O)NC2CCC(O)CC2)cc1 (stereo unspecified),·,–,–,–,–,·,·
COc1ccc(N/N=C(\C#N)C(=N)SCc2ccccc2)cc1,55,·,–,·,–,·,24
CCc1nnc(NS(=O)(=O)c2ccc(NC(=O)OC)cc2)s1,–,–,–,–,–,–,·
Cc1cc[n+](-c2[nH]c(=O)sc2/C=N/N=C(\[O-])c2ccccc2)cc1C,–,·,–,·,–,·,·
COc1ccc(C(=O)Nc2ccc(O)c3ccccc23)cc1,98.0,–,–,–,–,–,0.218
O=C(NCc1cccnc1)/C(=C\c1ccc(-c2ccc(Br)cc2)o1)S(=O)(=O)c1ccccc1,51,–,32,–,–,–,29
Cc1ccc(S(=O)(=O)NCCc2nnc3ccc(N4CCOCC4)nn23)cc1,·,·,–,·,–,·,·

# Screening data deposited in PubChem BioAssay by several laboratories.
